From PubChem BioAssay
Only a selection was taken, and hits are over-represented in it overall.
Pf Dd2 growth: Plasmodium falciparum Dd2 growth inhibition. AID 1347417. P. falciparum Dd2 growth, SYBR Green, 72 h. actives 4.3% (n = 120,000). Potency, µM (top dose mostly 28.9 µM), actives largely listed as inhibitors; active = well fitted inhibition curve with a large enough effect; also: nearly all actives have a fitted effect of over 65% in size
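Infected erythrocytes (Dd2, 0.3% parasitemia, 2.5% hematocrit final) are added to compound in RPMI-1640/Albumax II medium, grown 72 h at 37C in low oxygen, then lysed with saponin/Triton-X containing SYBR Green and read by fluorescence.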
Numbers stand for hits; . = inactive; [ ] = another dose, or the depositor's remark.

SMILES | Pf Dd2 growth
COc1ccc(C(=O)NC2CCN(c3cc(C(F)(F)F)nc(C)n3)CC2)cc1 | 14µM
Cc1ccc(-c2nnc(Nc3cccc(Cl)c3)c3ccccc23)cc1S(=O)(=O)N1CCOCC1 | .
CCC(=O)N1CCc2c(C(=O)Nc3ccc(OC)c(OC)c3)cccc21 | .
CCCOc1nccnc1NC1CCN(C(=O)c2ccccn2)CC1 | .[5.79 µM]
FC(F)(F)c1ccc(CN2CC[C@H](c3nc4ccccc4[nH]3)C2)cc1 | .
Cc1onc(C(=O)N2CCCC(Cc3nncn3Cc3ccccc3)C2)c1Cn1cc(Cl)cn1 (configuration not stated) | .
COC[C@@H]1CN(c2cnccn2)C[C@H]1C(=O)NCc1c(C)n[nH]c1C | .
COCCn1nc2n(c1=O)CCN(C(=O)c1ccc(OC)cc1OC)CC2 | .
Cc1ccc(Nc2ncc(C(=O)N3CCN(c4cccc(Cl)c4)CC3)c3ccccc23)cc1Cl | .
Cc1oc(-c2ccccc2F)nc1CSCC(=O)N1CCN(c2ccccc2)CC1 | .
Cc1cnc(C2CC2)n1CCNS(=O)(=O)c1ccccc1F | .
Cc1cc(NC(=O)CCc2nc3cccnc3n2Cc2cccs2)ccc1Br | .[5.79 µM]
Cc1ccccc1Cn1c(SCc2ccc(C(=O)NC(C)c3ccccc3)cc2)nc2ccncc21 (configuration not stated) | 6.3µM
CC1(C)[C@H](Cc2cc(-c3ccc(F)cc3)on2)C[C@@H]1NC1CCC1 | 11.2µM
COc1ccc(Nc2cnc3ccc(-c4ccc(OC)c(OC)c4)nn23)cc1 | 1.1µM
CN1CCCN(C[C@@H]2CN(Cc3cccc(CCN)c3)C[C@@H]2CO)CC1 | .
COc1ccccc1C(=O)N1CCC(Cc2nc(-c3ccc(F)cc3)no2)CC1 | .
CCC(CC)CN1CC2(CCN(C(=O)CCc3cnn(C)c3)CC2)OC1=O | .
CCN1C(=O)C2(CCN(S(=O)(=O)Cc3ccc(Cl)cc3)CC2)c2ccccc21 | .
O=C(C1CCN(c2cnn(Cc3ccccc3)c(=O)c2)C1)N1CCc2ccccc2C1 (configuration not stated) | .
CN(C)C[C@@H]1CN(c2ncccn2)C[C@H]1NC(=O)c1ccccc1Cl | .
CC(CNC(=O)c1ccc(CSc2nc3ccncc3n2Cc2ccc(F)cc2)cc1)c1ccccc1 (configuration not stated) | 4.47µM
CN(C)CCN(C)CC[C@H]1CN(C(=O)c2ccc(F)cc2)CC[C@H]1CC(=O)O | .
CC(C)NC(=O)C1CCC(=O)N1C1CCNCC1 (configuration not stated) | .
COc1ccc(Cn2c(=O)[nH]c3cc(C(=O)N4CCN(c5cc(C)ccc5C)CC4)ccc3c2=O)cc1 | .
SMILES | Pf Dd2 growth
CCOc1ccccc1CNC(=O)c1nnn2cc(C)[nH]c(=O)c12 | 8.9µM
COCCC(=O)N1C[C@H]2OC(=O)N(CCc3ccc(OC)cc3)[C@H]2C1 | .
C/C=C/CC(=O)N1CCC(Oc2ccccc2OC)(C(=O)O)CC1 | .
CN1CCN(Cc2nc(C3(O)CCN(CC4CC4)CC3)cs2)CC1 | .
CCOC(=O)C1CCN(C(=O)CN2c3ccc(CC)cc3-c3ccccc3S2(=O)=O)CC1 | .
COc1ccccc1C(=O)N1CCCCCC1c1nc(C)no1 (configuration not stated) | .
Cc1ccc(CN2CCN(C(=O)C3Cn4cccc4C(=O)N3C)CC2)cc1 (configuration not stated) | .
CN(C)C[C@H]1O[C@@H](CO)[C@@H](O)[C@H]1N1CCN(c2ccc(F)cc2)CC1 | .
CCCCN1C(=O)C(CC(=O)NC(C)C)Sc2ncccc21 (configuration not stated) | .
Cc1cc2c(cc1C)NC(CC(=O)Nc1ccccc1)C(=O)N2 (configuration not stated) | .
CCCNC(=O)N1CC[C@@H](CC(=O)O)[C@@H](CC2=NCCc3ccc(OC)cc32)C1 | .
O=C1CCN(S(=O)(=O)c2ccc3c(c2)CCC3)CCCC(CO)CCN1 (configuration not stated) | .
Nc1c(C(=O)Nc2ccccc2)sc2nc3c(cc12)CN(Cc1ccccc1)CC3 | .
COCC(=O)N1CCC2(CC1)OC(=O)N(CCOc1ccccc1)C2(C)c1cccnc1 (configuration not stated) | .
COC(=O)CN(C)Cc1cn(-c2ccc(C)cc2)nc1-c1cccc(C)c1 | .
COCC(=O)N1CCC(Oc2ncccc2C(=O)N(C)C)CC1 | .
O=C(c1cccnn1)N1C[C@H]2CN(C3CCOCC3)C[C@@]2(C(=O)O)C1 | .
CCc1ccc(NC(=O)C(C)C2CCOCC2)cc1 (configuration not stated) | .
C=CCOC(=O)C1=C(C)N=C2SC=C(CC(=O)NCc3ccc(F)cc3)N2C1c1ccccc1C (configuration not stated) | 3.2µM
COc1ccc(C[C@H](N)C(=O)NCc2c(C)ncc3c2CCNC3)cc1 | .
CC1=C(C(N)=O)C(c2cccc(C)c2)n2nc(-c3ccc(Cl)cc3)nc2N1 (configuration not stated) | .
Cn1cc(S(=O)(=O)c2cccc(Cl)c2)c(=O)c2cc(F)c(N3CCCCC3)cc21 | .
COc1ccc(Cl)cc1C(=O)NCc1nnc2cc(-c3nc(C(C)C)no3)ccn12 | .
CCOCCCNC(=O)C(c1ccccc1)N1Cc2ccccc2C1=O (configuration not stated) | .
COc1ccc(CNC[C@H]2COCc3nc4cc(F)ccc4n32)cn1 | .
SMILES | Pf Dd2 growth
COc1cc2ncnc(N3CC4CCC(C3)N4CC(F)(F)F)c2cc1OC | .
CC(=O)NC1(C)CN(c2cccc(C(F)(F)F)c2)C1 | .
O=C(Cc1cccs1)Nc1ccc2c(c1)CN(Cc1ccccc1F)C(=O)CO2 | .
Cc1ccc(S(=O)(=O)N2C[C@@H](C(N)=O)[C@H](C3CCN(C)CC3)C2)cc1Cl | .
CCN(C(=O)CSc1nc2ncccc2[nH]1)c1ccc(C(C)C)cc1 | .
Cn1cc2c3c(cccc31)CN(C(=O)C1CCC1)CC2 | .
CCN1c2cc(C(N)=O)ccc2C(=O)N2CCCCCC21 (configuration not stated) | .
CC(C)C(=O)N1CC(Oc2ccccc2-c2nc(C3CC3)no2)C1 | .
CNC(=O)N1C[C@@H](CN(C)C)[C@H](NS(=O)(=O)c2ccc3c(c2)CCC3)C1 | .
CCN(CC)CCNC(=O)C1CCCN(c2nnc(C)c3c(C)n(-c4ccc(Cl)cc4)nc23)C1 (configuration not stated) | 11µM
O=C1Nc2ccccc2C12CN([S+](=O)([O-])c1ccccc1)C2 | .
COCCN(C)C[C@@H]1CN(C(=O)c2cc3ccccc3n(C)c2=O)C[C@@H]1CO | .
Cc1ccc(-n2c(C3CCN(C(=O)c4ccc(C(C)(C)C)cc4)CC3)n[nH]c2=O)cc1 | 4.5µM
